Test results published in the supplement of paper PMC11732987, “Enantioselective OTUD7B fragment discovery through chemoproteomics screening and high-throughput optimisation” (Communications Chemistry, 2025).

Experiments:
Assay in all cases: log2 ratio of Biotin-Ahx-Ub-VS probe labelling (fragment/DMSO); higher = less target engagement (more negative = stronger competition), active = hit call of the paper (q ≤ 0.05, log2 ratio ≤ -1)
Conditions in all cases: compound concentration: 200 uM; treatment time: 3 h
OTUD6B = target: T1, OTUD6B (UniProt Q8N6M0)
T1 sequence (whole entry): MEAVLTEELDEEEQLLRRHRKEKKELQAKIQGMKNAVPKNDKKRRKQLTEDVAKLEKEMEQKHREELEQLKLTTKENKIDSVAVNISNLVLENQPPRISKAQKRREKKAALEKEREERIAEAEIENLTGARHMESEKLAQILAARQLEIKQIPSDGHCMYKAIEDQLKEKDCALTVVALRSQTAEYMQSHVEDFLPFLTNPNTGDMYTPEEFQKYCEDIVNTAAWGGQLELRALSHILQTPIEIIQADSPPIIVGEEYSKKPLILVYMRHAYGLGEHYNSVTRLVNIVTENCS
Summary of the method: (§1)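 HEK293T lysate, 495 µg per sample in Tris/CHAPS/IGEPAL buffer with protease inhibitors, was treated in triplicate with fragment at 200 µM or vehicle for 3 h and then with Biotin-Ahx-Ub-VS at 0.5 µM final for 1 h. Labelled DUBs were NeutrAvidin-enriched, digested with LysC and trypsin, and run by diaPASEF LC-MS/MS. Spectronaut label-free quantities were global-median-normalised, and values are average log2 fragment/vehicle ratios by unpaired t-test on proteins with ≥2 unique peptides.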

OTUD7B = target: T2, OTUD7B (UniProt Q6GQQ9)
T2 sequence (whole entry): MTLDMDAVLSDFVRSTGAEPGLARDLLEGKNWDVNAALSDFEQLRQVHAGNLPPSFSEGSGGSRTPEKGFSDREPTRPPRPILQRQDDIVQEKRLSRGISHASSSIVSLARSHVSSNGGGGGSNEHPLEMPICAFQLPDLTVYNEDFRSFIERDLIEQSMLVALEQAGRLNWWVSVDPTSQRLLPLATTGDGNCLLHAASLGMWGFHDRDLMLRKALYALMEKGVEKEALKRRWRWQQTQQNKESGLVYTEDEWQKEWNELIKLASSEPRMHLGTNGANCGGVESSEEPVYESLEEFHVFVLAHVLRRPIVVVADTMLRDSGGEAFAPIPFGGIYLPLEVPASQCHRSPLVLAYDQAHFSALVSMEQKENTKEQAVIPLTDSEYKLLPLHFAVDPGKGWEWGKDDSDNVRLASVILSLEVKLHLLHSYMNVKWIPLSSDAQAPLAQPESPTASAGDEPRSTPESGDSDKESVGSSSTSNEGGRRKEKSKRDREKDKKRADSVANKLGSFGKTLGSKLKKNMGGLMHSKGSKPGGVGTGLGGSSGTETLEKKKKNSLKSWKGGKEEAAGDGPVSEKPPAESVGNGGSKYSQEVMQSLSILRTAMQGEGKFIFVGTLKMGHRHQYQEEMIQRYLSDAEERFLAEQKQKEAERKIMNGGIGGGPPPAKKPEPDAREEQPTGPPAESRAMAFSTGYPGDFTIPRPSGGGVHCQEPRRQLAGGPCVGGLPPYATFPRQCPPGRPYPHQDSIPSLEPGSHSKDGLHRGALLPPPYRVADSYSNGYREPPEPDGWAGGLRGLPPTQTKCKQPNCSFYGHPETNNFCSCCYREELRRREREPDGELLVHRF
Summary of the method: as §1

PRPF8 = PRPF8 (UniProt Q6P2Q9)
Summary of the method: as §1

PSMD7 = target: T3, PSMD7 (UniProt P51665)
T3 sequence (whole entry): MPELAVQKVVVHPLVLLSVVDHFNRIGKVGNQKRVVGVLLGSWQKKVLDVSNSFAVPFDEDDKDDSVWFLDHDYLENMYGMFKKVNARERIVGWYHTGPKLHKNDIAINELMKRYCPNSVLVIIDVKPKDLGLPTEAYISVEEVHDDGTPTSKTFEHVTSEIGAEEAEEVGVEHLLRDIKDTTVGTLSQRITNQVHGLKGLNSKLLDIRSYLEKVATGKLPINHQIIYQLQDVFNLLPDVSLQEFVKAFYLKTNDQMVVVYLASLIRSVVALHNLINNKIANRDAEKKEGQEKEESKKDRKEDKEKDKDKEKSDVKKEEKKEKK
Summary of the method: as §1

UCHL1 = UCHL1 (UniProt P09936)
Summary of the method: as §1

UCHL3 = target: T4, UCHL3 (UniProt P15374)
T4 sequence (whole entry): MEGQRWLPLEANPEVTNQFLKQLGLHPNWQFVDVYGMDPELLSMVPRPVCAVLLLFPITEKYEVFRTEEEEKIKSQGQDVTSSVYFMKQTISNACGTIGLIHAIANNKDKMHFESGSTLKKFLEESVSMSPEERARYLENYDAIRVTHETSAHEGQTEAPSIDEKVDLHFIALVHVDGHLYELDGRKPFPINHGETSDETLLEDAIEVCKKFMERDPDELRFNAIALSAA
Summary of the method: as §1

UCHL5 = target: T5, UCHL5 (UniProt Q9Y5K5)
T5 sequence (whole entry): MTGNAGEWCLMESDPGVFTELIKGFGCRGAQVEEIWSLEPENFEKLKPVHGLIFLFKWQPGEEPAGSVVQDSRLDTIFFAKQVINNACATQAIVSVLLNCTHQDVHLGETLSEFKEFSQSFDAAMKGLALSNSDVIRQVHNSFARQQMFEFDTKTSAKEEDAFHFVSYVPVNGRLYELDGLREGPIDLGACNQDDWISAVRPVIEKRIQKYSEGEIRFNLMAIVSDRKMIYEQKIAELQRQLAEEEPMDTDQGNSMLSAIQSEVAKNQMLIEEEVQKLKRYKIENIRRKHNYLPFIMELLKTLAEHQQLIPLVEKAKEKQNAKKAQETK
Summary of the method: as §1

USP10 = USP10 (UniProt Q14694)
Summary of the method: as §1

USP15 = target: T6, USP15 (UniProt Q9Y4E8)
T6 sequence (whole entry): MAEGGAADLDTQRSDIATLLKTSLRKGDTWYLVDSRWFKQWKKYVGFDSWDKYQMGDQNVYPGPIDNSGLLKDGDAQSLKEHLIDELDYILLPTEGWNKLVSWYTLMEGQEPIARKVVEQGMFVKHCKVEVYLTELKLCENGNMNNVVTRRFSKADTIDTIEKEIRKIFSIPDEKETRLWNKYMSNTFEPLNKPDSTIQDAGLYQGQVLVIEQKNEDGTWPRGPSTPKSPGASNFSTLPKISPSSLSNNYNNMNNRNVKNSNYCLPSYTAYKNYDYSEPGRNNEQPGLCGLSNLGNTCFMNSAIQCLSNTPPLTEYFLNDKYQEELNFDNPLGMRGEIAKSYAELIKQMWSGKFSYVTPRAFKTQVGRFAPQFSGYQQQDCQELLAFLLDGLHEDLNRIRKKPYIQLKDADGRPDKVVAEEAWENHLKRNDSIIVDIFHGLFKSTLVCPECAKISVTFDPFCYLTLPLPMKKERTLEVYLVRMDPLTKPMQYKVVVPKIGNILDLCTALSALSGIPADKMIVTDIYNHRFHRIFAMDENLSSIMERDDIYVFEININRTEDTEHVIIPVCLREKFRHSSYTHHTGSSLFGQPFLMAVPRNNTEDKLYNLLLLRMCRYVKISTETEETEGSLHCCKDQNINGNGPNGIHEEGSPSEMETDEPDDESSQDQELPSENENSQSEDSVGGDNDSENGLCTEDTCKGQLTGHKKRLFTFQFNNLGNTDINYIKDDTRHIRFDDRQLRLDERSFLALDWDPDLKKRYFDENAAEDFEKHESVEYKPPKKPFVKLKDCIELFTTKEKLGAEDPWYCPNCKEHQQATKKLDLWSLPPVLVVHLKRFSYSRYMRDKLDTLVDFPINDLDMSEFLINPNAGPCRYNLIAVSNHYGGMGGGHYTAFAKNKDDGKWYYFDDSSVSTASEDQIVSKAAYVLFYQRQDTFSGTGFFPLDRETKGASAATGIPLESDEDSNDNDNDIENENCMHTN
Summary of the method: as §1

USP16 = USP16 (UniProt Q9Y5T5)
Summary of the method: as §1

Measured: log2 ratio of Biotin-Ahx-Ub-VS probe labelling

USP10, sequence (Q14694 whole entry): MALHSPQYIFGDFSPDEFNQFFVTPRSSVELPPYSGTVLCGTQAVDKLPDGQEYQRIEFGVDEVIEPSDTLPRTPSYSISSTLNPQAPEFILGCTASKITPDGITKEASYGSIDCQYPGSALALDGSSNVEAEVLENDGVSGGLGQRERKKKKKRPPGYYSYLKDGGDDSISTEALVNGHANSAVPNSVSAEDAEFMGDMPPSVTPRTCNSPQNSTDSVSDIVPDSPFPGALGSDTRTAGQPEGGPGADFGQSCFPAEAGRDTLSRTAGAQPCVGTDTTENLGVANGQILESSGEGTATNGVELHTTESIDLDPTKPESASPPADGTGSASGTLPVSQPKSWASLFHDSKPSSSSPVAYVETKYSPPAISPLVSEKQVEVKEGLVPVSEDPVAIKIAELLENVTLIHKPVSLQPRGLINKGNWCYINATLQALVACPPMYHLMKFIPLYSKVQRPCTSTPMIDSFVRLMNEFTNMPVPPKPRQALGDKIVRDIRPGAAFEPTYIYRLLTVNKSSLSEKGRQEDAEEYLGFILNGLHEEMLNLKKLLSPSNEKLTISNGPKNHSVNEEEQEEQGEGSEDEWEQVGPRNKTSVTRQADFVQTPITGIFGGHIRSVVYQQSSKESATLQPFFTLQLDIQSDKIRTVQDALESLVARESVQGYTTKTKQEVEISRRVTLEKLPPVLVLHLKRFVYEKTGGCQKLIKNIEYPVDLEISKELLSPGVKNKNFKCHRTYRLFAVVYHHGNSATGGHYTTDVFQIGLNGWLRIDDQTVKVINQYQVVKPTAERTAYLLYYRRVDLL
USP16, sequence (Q9Y5T5 whole entry, looked up): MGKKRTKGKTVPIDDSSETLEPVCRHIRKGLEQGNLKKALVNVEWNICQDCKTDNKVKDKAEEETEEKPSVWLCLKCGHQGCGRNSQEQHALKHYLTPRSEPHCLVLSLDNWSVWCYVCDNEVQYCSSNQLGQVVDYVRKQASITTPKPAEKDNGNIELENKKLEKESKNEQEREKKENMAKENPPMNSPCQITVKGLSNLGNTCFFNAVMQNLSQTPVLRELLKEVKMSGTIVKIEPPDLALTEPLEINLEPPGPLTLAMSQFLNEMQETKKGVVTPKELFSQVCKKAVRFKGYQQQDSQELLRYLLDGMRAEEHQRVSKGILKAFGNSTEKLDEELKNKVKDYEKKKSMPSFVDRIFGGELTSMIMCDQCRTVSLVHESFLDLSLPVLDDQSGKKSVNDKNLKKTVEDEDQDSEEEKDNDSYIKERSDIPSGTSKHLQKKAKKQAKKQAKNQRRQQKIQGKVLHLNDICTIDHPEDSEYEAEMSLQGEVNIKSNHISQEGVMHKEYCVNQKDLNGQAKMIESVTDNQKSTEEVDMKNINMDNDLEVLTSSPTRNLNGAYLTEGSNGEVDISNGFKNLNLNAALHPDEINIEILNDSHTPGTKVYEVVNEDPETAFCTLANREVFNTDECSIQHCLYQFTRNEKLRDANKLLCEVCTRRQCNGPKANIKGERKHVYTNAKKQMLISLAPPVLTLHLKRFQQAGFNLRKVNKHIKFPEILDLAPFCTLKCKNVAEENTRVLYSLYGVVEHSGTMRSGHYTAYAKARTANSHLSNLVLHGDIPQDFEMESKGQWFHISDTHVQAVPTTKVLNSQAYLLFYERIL
UCHL1, sequence (P09936 whole entry, looked up): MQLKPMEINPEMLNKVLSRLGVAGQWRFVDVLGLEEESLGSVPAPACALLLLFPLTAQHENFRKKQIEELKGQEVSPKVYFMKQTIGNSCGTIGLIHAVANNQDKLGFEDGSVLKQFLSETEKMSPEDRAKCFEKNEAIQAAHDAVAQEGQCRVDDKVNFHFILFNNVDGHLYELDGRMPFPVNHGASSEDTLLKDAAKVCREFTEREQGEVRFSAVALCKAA

Cl.O=C(CCl)NCCc1ncc(F)cc1F
inactive: OTUD6B -0.346 | OTUD7B -0.663 | PRPF8 -0.0362 | PSMD7 -0.45 | UCHL3 0.191 | UCHL5 -0.376 | USP10 -0.075 | USP15 -0.3 | USP16 -0.0122
active: UCHL1 -1.7
